Source: the supplement of paper PMC10849652
About 7,900 targets were measured; listed, in parts, are those with a hit and a random draw of the rest. About 0.6% of all pairs of compound and target were hits. A number with no mark means an inactive call.

Key:
Assay in all cases: log2 fold change, soluble protein after heating vs DMSO (PISA); higher = thermal stabilisation; K562 cells, 10 uM, 30 min; active = over 0.2 and 3.5 SD of the protein, either way, in both replicates (recomputed)
erlotinib = compound: C#Cc1cccc(Nc2ncnc3cc(OCCOC)c(OCCOC)cc23)c1 [erlotinib]
Summary of the method: (§1)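 K562 cells at 2×10^6 cells/mL were given 10 μM compound for 30 min. Aliquots then went through 3 min of heating across 48°C-58°C, were pooled, and were extracted in PBS with 0.5% NP-40 at 4°C, and the supernatant after 21,000xg for 90 min was quantified by TMTpro 16plex LC-MS/MS with channel sums equalised. Thermal stability relative to control samples, from duplicates, is given as log2 fold change.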

[1] = compound: C/C(=N\NC(=O)C1=CC(=CC=C1)S(=O)(=O)N2CCOCC2)/C3=C(C=CC(=C3)Cl)O
Summary of the method: as §1

[2] = compound: C1=CC(=C(C=C1Cl)C2=NC3=NC=CN=C3C(=N2)NC4=CC=NC=C4)F
Summary of the method: as §1

[3] = compound: C1=CC(=CC=C1C2=NC3=C(N2)C=C(C=C3)C(=O)N)OC4=CC=C(C=C4)Cl
Summary of the method: as §1

[4] = compound: C1=CC2=C(C=CC(=C2)/C=C\3/C(=O)NC(=NCC4=CC=CS4)S3)N=C1
Summary of the method: as §1

[5] = compound: C1=CC2=NC=CN=C2C=C1/C=C/3\C(=O)NC(=O)S3
Summary of the method: as §1

[6] = compound: C1=CC=C(C=C1)C2=NC(=C(N2)C3=CC=NC=C3)C4=CC(=C(C=C4)Cl)O
Summary of the method: as §1

[7] = compound: C1=CC=C2C(=C1)C3=NNC4=CC=CC(=C43)C2=O
Summary of the method: as §1

[8] = compound: C1CCN(C1)C(=O)NC2=CC=CC(=C2)NC3=NC=C(C(=N3)NCCC4=CN=CN4)Br
Summary of the method: as §1

[9] = compound: C1CN(CCC1(CC2=CC=C(C=C2)Cl)N)C3=NC=NC4=C3C=CN4
Summary of the method: as §1

Sequence of UniProt Q8WXD5 (Q8WXD5 whole entry, looked up): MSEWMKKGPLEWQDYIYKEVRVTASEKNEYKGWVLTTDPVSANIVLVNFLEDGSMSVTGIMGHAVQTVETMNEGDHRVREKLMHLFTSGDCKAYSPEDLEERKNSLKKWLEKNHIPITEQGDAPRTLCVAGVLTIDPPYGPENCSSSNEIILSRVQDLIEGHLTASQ
Sequence of UniProt P15104 (P15104 whole entry, looked up): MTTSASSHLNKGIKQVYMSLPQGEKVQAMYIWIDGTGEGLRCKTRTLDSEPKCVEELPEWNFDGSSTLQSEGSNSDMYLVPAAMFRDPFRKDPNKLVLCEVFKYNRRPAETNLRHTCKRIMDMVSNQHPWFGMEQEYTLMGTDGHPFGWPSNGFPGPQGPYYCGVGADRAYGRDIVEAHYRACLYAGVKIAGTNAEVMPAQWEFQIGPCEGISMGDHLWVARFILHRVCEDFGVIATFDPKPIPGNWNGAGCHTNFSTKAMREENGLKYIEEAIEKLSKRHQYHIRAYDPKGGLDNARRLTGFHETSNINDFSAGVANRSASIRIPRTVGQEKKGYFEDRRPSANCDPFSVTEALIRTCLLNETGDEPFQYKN
Sequence of UniProt P0CL80 (P0CL80 whole entry, looked up): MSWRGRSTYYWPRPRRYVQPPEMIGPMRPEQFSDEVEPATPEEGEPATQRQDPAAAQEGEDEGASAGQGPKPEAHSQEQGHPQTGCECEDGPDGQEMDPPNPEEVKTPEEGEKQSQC
Sequence of UniProt P69905 (P69905 whole entry, looked up): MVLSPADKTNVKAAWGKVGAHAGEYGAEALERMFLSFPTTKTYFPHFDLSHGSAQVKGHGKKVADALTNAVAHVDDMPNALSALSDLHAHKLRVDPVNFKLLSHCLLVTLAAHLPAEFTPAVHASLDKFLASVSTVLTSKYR
Sequence of UniProt Q96I24 (Q96I24 whole entry, looked up): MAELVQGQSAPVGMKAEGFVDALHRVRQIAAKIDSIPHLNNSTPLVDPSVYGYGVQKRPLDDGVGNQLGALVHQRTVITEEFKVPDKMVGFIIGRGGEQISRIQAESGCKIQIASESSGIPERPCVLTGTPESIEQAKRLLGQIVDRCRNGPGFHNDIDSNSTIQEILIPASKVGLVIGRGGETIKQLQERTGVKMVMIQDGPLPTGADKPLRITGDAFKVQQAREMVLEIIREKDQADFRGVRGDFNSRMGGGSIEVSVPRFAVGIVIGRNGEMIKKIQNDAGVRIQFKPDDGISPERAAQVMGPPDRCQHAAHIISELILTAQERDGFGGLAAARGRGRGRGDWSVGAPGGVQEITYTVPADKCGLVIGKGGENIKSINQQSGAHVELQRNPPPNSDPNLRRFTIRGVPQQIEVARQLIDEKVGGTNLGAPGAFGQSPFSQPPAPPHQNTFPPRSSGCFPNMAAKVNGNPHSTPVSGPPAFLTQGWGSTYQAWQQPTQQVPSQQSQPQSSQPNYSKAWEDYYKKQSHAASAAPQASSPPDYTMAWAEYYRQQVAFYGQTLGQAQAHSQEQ
Sequence of UniProt O00165 (O00165 whole entry, looked up): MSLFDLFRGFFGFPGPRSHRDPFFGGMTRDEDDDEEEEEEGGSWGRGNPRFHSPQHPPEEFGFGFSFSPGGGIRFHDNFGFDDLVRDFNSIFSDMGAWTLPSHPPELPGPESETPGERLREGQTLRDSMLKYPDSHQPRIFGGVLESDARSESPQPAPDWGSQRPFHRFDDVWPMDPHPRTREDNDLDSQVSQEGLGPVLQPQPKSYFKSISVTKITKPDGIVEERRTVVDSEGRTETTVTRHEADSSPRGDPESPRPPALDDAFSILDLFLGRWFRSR
Sequence of UniProt P52657 (P52657 whole entry, looked up): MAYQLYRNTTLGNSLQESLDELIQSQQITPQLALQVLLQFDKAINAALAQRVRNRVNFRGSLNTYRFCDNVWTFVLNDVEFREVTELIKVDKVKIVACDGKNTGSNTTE
Sequence of UniProt P31943 (P31943 whole entry, looked up): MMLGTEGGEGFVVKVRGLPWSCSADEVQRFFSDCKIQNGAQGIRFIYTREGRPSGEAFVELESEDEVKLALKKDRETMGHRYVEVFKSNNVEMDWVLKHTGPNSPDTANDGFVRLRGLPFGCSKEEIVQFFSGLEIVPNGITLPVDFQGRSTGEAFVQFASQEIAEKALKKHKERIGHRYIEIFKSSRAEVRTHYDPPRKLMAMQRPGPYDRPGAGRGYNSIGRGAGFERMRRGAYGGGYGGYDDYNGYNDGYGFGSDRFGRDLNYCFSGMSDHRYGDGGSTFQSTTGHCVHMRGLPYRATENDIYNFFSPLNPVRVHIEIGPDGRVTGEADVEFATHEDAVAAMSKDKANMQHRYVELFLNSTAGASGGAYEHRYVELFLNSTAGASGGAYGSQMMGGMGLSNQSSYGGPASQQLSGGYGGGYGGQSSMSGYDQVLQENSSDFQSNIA
Sequence of UniProt Q9Y5Q8 (Q9Y5Q8 whole entry, looked up): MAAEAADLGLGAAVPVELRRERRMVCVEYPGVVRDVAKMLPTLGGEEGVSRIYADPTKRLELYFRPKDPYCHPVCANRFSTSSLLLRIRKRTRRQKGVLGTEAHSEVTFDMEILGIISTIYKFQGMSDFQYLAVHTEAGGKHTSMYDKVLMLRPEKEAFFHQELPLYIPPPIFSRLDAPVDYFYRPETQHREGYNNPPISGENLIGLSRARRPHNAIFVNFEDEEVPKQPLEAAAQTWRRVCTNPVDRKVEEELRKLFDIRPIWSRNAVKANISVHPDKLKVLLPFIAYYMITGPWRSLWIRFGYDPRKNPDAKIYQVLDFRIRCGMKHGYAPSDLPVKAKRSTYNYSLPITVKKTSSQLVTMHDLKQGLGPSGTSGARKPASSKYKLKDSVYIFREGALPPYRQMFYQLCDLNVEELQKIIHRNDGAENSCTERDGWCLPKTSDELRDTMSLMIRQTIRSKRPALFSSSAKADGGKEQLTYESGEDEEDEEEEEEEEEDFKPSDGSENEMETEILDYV
Sequence of UniProt Q14C86 (Q14C86 whole entry, looked up): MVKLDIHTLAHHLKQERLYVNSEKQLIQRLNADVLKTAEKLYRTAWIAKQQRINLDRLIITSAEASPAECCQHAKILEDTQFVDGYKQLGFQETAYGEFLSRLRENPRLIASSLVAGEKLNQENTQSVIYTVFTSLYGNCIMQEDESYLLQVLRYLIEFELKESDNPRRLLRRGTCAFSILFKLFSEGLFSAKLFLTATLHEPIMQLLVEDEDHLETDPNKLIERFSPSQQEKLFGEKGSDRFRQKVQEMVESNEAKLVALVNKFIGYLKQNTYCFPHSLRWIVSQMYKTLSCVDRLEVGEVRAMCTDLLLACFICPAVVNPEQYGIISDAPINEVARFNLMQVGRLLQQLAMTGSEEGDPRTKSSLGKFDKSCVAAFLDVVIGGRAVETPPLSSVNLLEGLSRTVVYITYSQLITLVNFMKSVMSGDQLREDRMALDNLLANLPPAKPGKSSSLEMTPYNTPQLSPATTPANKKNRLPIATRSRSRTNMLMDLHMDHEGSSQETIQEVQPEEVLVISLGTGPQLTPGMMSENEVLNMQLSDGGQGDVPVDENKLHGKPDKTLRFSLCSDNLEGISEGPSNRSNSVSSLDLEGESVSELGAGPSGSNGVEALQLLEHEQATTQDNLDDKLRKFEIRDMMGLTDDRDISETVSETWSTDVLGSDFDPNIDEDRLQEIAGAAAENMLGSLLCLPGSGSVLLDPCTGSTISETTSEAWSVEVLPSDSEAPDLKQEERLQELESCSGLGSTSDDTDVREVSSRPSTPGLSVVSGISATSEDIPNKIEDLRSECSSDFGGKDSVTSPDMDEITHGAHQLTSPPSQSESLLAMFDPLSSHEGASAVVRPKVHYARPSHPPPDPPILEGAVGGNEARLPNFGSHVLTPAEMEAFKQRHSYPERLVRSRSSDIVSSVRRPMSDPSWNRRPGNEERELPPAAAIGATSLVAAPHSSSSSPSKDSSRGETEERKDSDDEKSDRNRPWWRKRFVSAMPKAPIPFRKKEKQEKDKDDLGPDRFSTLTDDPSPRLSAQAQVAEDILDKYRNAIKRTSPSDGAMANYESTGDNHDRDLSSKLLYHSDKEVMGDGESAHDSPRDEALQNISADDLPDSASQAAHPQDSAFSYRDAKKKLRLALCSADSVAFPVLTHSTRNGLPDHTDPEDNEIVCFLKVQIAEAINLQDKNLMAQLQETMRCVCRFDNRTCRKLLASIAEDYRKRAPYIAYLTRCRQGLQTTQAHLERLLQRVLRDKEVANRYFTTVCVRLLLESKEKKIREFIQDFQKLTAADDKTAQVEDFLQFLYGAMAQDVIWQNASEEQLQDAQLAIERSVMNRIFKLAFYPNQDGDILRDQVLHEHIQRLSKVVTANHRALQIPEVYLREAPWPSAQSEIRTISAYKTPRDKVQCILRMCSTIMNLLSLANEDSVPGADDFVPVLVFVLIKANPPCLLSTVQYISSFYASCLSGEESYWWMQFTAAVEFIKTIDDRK
Sequence of UniProt Q86UX7 (Q86UX7 whole entry, looked up): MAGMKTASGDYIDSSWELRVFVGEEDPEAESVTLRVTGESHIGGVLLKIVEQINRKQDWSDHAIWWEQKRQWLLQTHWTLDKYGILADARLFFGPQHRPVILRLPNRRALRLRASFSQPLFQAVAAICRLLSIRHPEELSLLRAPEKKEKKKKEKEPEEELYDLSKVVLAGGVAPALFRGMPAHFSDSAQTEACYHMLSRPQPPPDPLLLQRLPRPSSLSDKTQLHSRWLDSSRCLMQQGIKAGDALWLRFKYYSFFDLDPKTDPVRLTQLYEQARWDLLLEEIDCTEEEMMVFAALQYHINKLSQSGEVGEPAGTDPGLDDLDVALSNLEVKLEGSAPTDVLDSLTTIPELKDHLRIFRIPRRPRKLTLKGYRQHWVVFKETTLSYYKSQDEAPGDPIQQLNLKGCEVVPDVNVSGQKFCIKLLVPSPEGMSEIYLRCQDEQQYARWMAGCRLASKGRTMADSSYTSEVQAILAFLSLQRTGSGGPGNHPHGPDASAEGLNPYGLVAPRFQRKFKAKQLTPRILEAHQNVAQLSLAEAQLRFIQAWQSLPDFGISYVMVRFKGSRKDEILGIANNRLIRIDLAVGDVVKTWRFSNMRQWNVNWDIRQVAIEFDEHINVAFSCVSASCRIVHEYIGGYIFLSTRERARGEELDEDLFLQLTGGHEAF

Target | log2 fold change (erlotinib) | log2 fold change [1] | log2 fold change [2] | log2 fold change [3] | log2 fold change [4] | log2 fold change [5] | log2 fold change [6] | log2 fold change [7] | log2 fold change [8] | log2 fold change [9]
GOLGB1 isoform 2 (UniProt Q14789) | -0.152 | -0.045 | -0.312 (active) | -0.055 | 0.099 | 0.071 | -0.049 | -0.059 | -0.059 | -0.08
GPAT4 (UniProt Q86UL3) | -0.017 | -0.002 | 0.06 | -0.021 | -0.016 | -0.016 | -0.01 | 0.032 | -0.087 | 0.07
H2AFX (UniProt P16104) | 0.05 | -0.243 | -0.54 | 0.072 | 0.014 | 0.274 | -0.087 | -0.049 | 0.231 | -0.319
GIGYF2 (UniProt Q6Y7W6) | 0.062 | 0.081 | -0.022 | -0.03 | 0.05 | 0.014 | 0.009 | 0.025 | -0.039 | -0.025
HBA1 (UniProt P69905) | -0.058 | 0.048 | 0.215 | 0.063 | 0.104 | 0.023 | 0.123 | -0.026 | -0.105 | 0.031
HAX1 (UniProt O00165) | 0.07 | -0.006 | -0.024 | -0.014 | 0.087 | 0.008 | 0.06 | 0.156 | 0.027 | -0.078
HRC (UniProt P23327) | 0.012 | -0.056 | 0.042 | -0.018 | 0.005 | 0.023 | -0.021 | -0.087 | 0.041 | 0.045
GDI1 (UniProt P31150) | -0.009 | 0.025 | 0.03 | 0.014 | 0.007 | 0.007 | -0.021 | -0.001 | 0.015 | 0.008
FERMT3 (UniProt Q86UX7) | 0.019 | 0.076 | 0.091 | -0.003 | 0.028 | 0.02 | 0.011 | 0.008 | -0.006 | 0.012
GCDH (UniProt Q92947) | 0.016 | -0.078 | 0.045 | -0.273 (active) | 0.081 | -0.011 | 0.082 | 0.048 | -0.011 | 0.039
GAGE12F (UniProt P0CL80) | -0.056 | -0.061 | 0.017 | -0.035 | 0.08 | 0.025 | -0.007 | 0.011 | -0.088 | 0.052
HMGCR isoform 3 (UniProt P04035) | -0.089 | 0.025 | -0.001 | 0.032 | -0.038 | 0.101 | -0.033 | -0.137 | -0.081 | 0
GTF3C5 isoform 3 (UniProt Q9Y5Q8) | 0.085 | 0.293 | -0.078 | -0.049 | -0.413 (active) | -0.056 | -0.089 | 0.079 | -0.067 | -0.038
GAPVD1 isoform 6 (UniProt Q14C86) | 0.008 | 0.133 | -0.036 | -0.043 | 0.033 | 0.007 | 0.002 | 0.037 | -0.012 | -0.041
GTF2A2 (UniProt P52657) | -0.057 | 0.048 | 0.089 | -0.005 | 0.132 | 0.038 | -0.002 | -0.02 | 0.008 | 0.07
HNRNPH1 (UniProt P31943) | 0.043 | 0.102 | -0.04 | 0.004 | -0.035 | -0.012 | -0.016 | 0.007 | -0.1 | -0.023
FUCA1 (UniProt P04066) | 0.01 | 0.024 | 0.049 | -0.007 | 0.031 | -0.004 | -0.004 | 0.044 | 0.012 | 0.018
FUBP3 (UniProt Q96I24) | -0.059 | 0.007 | 0.084 | 0.019 | -0.014 | 0.069 | -0.017 | 0.002 | 0.009 | 0.036
GLUL (UniProt P15104) | -0.058 | 0.016 | 0.027 | 0.022 | -0.006 | -0.003 | -0.007 | -0.045 | -0.037 | 0.017
GSTO1 (UniProt P78417) | -0.009 | 0.007 | 0.065 | -0.001 | 0.006 | 0.278 (active) | 0.095 | 0.031 | -0.005 | 0.008
GABPA (UniProt Q06546) | 0.07 | 0.121 | 0.014 | -0.042 | 0.083 | -0.055 | 0.049 | 0.025 | -0.028 | 0.011
HMGN2 (UniProt P05204) | -0.02 | -0.01 | -0.255 | 0.034 | -0.125 | -0.039 | -0.052 | 0.059 | 0.011 | 0.019
GBE1 (UniProt Q04446) | 0.008 | 0.135 | 0.037 | -0.057 | 0.158 | -0.019 | -0.058 | -0.03 | -0.061 | -0.108
GSK3A (UniProt P49840) | -0.02 | 0.015 | 0.01 | 0.045 | -0.001 | -0.001 | 0.18 | 0.147 | 0.131 | 0.019
HNRNPK isoform 2 (UniProt P61978) | 0.042 | 0.019 | -0.003 | 0 | 0.058 | -0.008 | -0.013 | -0.024 | 0.011 | 0.02
GEMIN6 (UniProt Q8WXD5) | -0.002 | 0.02 | -0.042 | 0.027 | -0.022 | 0.065 | 0.125 | -0.012 | -0.002 | -0.045
FNTA (UniProt P49354) | 0.245 | -0.033 | 0.116 | -0.017 | 0.075 | -0.009 | 0.051 | -0.034 | 0.065 | 0.106
HIST2H3A (UniProt Q71DI3) | 0.113 | -0.114 | -0.305 | -0.028 | 0.011 | 0.221 | 0.047 | -0.004 | 0.287 | -0.378
HDDC2 (UniProt Q7Z4H3) | -0.014 | 0.059 | 0.039 | 0.018 | -0.072 | 0.034 | 0.292 (active) | 0.024 | -0.039 | 0.076
GLCCI1 (UniProt Q86VQ1) | 0.027 | -0.101 | -0.058 | -0.006 | 0.091 | 0.023 | -0.264 | -0.017 | -0.044 | -0.024
